Screens (PubChem)
KB-V1 cytotox – qHTS assay for MDR1-selective chemotherapeutics: Primary screen using the drug-selected MDR subline cells KB-V1 | KB-V1 MDR cells viability, CellTiter-Glo, 72 h | Potency, µM (top dose mostly 46.1 µM), usual class: cytotoxic | 3.4% of 400,000 active | AID 1347076, 2019; note: % is set by controls: 0 for no effect and ±100 for the full control effect; nearly all actives have a fitted effect of over 60% in size
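KB-V1, DMEM (no phenol red) + 10% FBS; cpd pin-transferred, titration series; 72 h, 37 degrees C; CellTiter-Glo, luminescence. Data normalized, curve-fit.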
KB-3-1 tox – qHTS assay for MDR1-selective chemotherapeutics: Primary screen using the parental adenocarcinoma cell KB-3-1 | KB-3-1 viability, CellTiter-Glo ATP luminescence, 72 h | Potency, µM (highest dose often 46.1 µM), hits mostly cytotoxic | 1.4% of 400,000 active | AID 1347075, 2019; note: % is set by controls: 0 for no effect and ±100 for the full control effect; nearly all actives have a fitted effect of over 60% in size
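Parental KB-3-1 viability, qHTS format: 72 h compound exposure, 37 °C; CellTiter-Glo; media-only wells and DMSO plates as controls; concentration-effect fits on corrected data.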
HT1080 IDH1KD tx – qHTS for induction of synthetic lethality in tumor cells producing 2HG: qHTS for the HT-1080-IDH1KD cell line; HT-1080 IDH1 knockdown viability, ATP luminescence, 48 h; Potency, µM (top dose mostly 46.1 µM), without a hit: at the top dose activity, negative = toxicity, usual class: cytotoxic; 2% of 360,000 active; AID 686971, 2013;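 note: 0% = DMSO wells and -100% = cell-free medium wells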
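IDH1KD HT-1080 cells, 750/well, RPMI + 5% FBS; compound pinned after 2 h settling; 48 h, 37 °C; CellTiter-Glo luminescence; % activity normalised to DMSO and no-cell wells; curves fitted, classed by r2 and efficacy.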
HT1080-NT tox – qHTS for induction of synthetic lethality in tumor cells producing 2HG: qHTS for the HT-1080-NT fibrosarcoma cell line | HT-1080-NT fibrosarcoma viability, CellTiter-Glo ATP luminescence, 48 h | Potency, µM (doses to about 46.1 µM), inactives show at the top dose activity, negative = less viability, hits mostly cytotoxic | 1.6% of 360,000 active | AID 686970, 2013;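 note: NT is the 2HG producing partner of a matched IDH1 knockdown line; 0% = DMSO-treated cells and -100% = media-only wells without cells; nearly all actives have a fitted effect of over 55% in size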
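HT-1080-NT fibrosarcoma cells (2HG-overproducing), 750 cells/well in RPMI with 5% FBS, dosed after 2 h and incubated 48 h at 37C. CellTiter-Glo luminescence normalized to DMSO and no-cell wells; concentration-response curves fitted and classed.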
SW480 rerep – A quantitative high throughput screen for small molecules that induce DNA re-replication in SW480 colon adenocarcinoma cells | SW480 DNA re-replication, Hoechst DNA content imaging, 48 h | Potency, µM (doses to about 46.1 µM), inactives show top-dose re-replication activation, hits mostly activators | 1.8% of 340,000 active | AID 624297, 2012; note: % of control where 0% means no effect; nearly all actives have a fitted effect of over 55% in size
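Image-based DNA-content assay: after two days of treatment, nuclei were labelled with the DNA dye Hoechst and imaged, and hits were compounds raising the count of nuclei showing high fluorescence intensity.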
MCF10A rerep – A quantitative high throughput screen for small molecules that induce DNA re-replication in MCF 10a normal breast cells; MCF 10A DNA re-replication, Hoechst nuclear intensity, 48 h; Potency, µM (series often up to 46.1 µM), for the others: top-dose activity, positive = re-replication, hits mostly activators; 2.9% of 350,000 active; note: % of control where 0% means no effect; nearly all actives have a fitted effect of over 50% in size
* marks the source's active call; other numbers are inactive results; i = inactive; ? = inconclusive; . = not tested or not shown; [ ] = another dose, or the depositor's remark. Shown are actives, neighbours in structure and some others; about 8% of the full set was active somewhere. Calls come from the whole dose curve; as a rule, active = well fitted curve in the direction sought with a large enough effect; inconclusive = small, poorly fitted or top-dose-only effect, or another doubt; inactive = no such curve, though single readings can be large; an effect the other way counts as inactive or inconclusive. Potency is the fitted concentration of half-maximal effect.

SMILES	KB-V1 cytotox	KB-3-1 tox	HT1080 IDH1KD tx	HT1080-NT tox	SW480 rerep	MCF10A rerep
O=C1Nc2ccc(Cl)cc2C(c2ccccc2)=NC1O (configuration not stated)	.	.	.	.	-4%	-1%
COCCCNC(=O)c1c(NC(=O)c2ccccc2)n(Cc2ccccc2)c2nc3ccccc3nc12	i	i	-8%	-3%	1.3µM*	?
CCCCC1(CCCC)C(=O)NC(=Nc2cccc(C)c2)NC1=O	?	?	18µM*	?	2%	21%
Cc1ccccc1NC(=NCCCN1CC1)Nc1ccccc1C	i	?	?	-13%	?	21µM*
CN[C@@H](C)[C@H]1CC[C@@H](N)[C@@H](O[C@@H]2[C@@H](O)[C@@H](O[C@H]3OC[C@@](C)(O)[C@@H](NC)[C@@H]3O)[C@H](N)C[C@@H]2N)O1 (tested in a mixture with another compound)	.	.	.	.	-1%[20.6 µM]	-8%[20.6 µM]
C=C(C)CSc1nnc([C@@H](N)Cc2c[nH]c3ccccc23)o1	i	i	2%	13%	-1%	4%
Nc1nonc1C(=O)N/N=C/c1ccc([N+](=O)[O-])o1	i	i	18µM*	?	?	?
C1=CC2C3C=CC(C3)C2C1 (configuration not stated)	i	i	6%	29%	?	-11%
CC(C)[C@H]1C(=O)O[C@H](C(C)C)C(=O)N(C)[C@@H](C(C)C)C(=O)O[C@H](C(C)C)C(=O)N(C)[C@@H](C(C)C)C(=O)O[C@H](C(C)C)C(=O)N1C	?	5.8µM*	3.3µM*	4.1µM*	0%	?
COc1ccc2[nH]c(C)c(CCNCc3cccnc3)c2c1	i	i	-3%	0%	-5%	1%
COC(=O)C(Cc1ccc(N(CCCl)CCCl)cc1)N=Cc1ccccc1O (configuration not stated)	i	?	26µM*	?	1µM*	12µM*
CN1CCC(N(C)c2nc(-c3ccccc3)nc3ccccc23)CC1	i	i	-2%[9.24 µM]	16µM*	2%	-6%
CCCSc1ccc2nc(NC(=O)OC)[nH]c2c1	1.6µM*	1.2µM*	0.73µM*	?	0.82µM*	0.73µM*
COc1cc(C(=O)N/N=C/C23CC[C@@H](O)CC2(O)CC[C@@H]2[C@@H]3CCC3(C)C(C4=CC(=O)OC4)CCC23O)ccc1O (some centres not stated)	i	i	23µM*	-27%	-12%	?
O=C1CN=C(c2ccccc2)c2cc(Cl)ccc2N1CC1CC1	.	.	.	.	5%	-1%
COc1ccc(-n2cc(-c3ccccc3)c3c(N4CCN(CCO)CC4)ncnc32)cc1	i	i	?	16µM*	?	-13%
COc1ccc(-c2coc3c(C(=O)Nc4cc(OC)c(OC)c(OC)c4)cccc23)c(C)c1	13µM*	?	?	?	.	.
O=C1N=NC2=C1c1c3ccccc3c(O)n1CC2	i	i	16%	0%	-4%	-32%
CCCC1(CCC)C(=O)NC(=NCc2ccccc2)NC1=O	i	?	?	15µM*	?	?
CCCC1(CCC)C(=O)NC(=Nc2ccccc2)NC1=O	i	i	8%	8%	0%	-5%
O=P(OC1CCCCC1)(OC1CCCCC1)C(O)c1ccc(Cl)cc1Cl (configuration not stated)	i	i	15%	0%	?	-109%[0.0737 µM]
Cn1c(O)c(C(=Nc2ccccc2)SCc2ccccc2Cl)c(=O)n(C)c1=O	?	18µM*	13µM*	?	15%	11%
CC1=CC2OC3CC4OC(=O)C=CC=CC(=O)OCCC(C)C(O)C(=O)OCC2(CC1O)C4(C)C31CO1 (configuration not stated)	0.52µM*	0.15µM*	.	0.21µM*	?	16%
O=C(CN1CCN(c2ccccc2F)CC1)Nc1cccnc1Cl	i	i	?	-15%	-2%	?
CN1CCc2cccc3c2C1Cc1ccc(O)c(O)c1-3 (configuration not stated)	i	i	?	23µM*	?	?
SMILES	KB-V1 cytotox	KB-3-1 tox	HT1080 IDH1KD tx	HT1080-NT tox	SW480 rerep	MCF10A rerep
CCOc1ccc2nc(N3CCC(C(=O)N4CCC5(CC4)OCCO5)CC3)sc2c1	2.9µM*	?	-27%	-26%	26%	13%
COc1cc2c(cc1O)C(Cc1ccc(O)cc1)NCC2 (configuration not stated)	i	?	3%	3%	15%	-21%
Cc1ccc(OCC(=O)Nc2ccc(Cl)cc2C(=O)c2ccccc2)c(Br)c1	i	i	.	.	.	.
Cc1ccc(NC(=O)COC(=O)/C=C/c2ccco2)cc1S(=O)(=O)N(C)C	i	i	16%	11%	?	1%
CCCCn1c(N)c(C(=O)OCC2CCCO2)c2nc3ccccc3nc21 (configuration not stated)	i	i	-17%	?	-2%	1%
CN(C)C(=O)Oc1ccnc2cc(Cl)ccc12	i	i	10%	-1%	-8%	-12%
Cc1onc(-c2ccccc2)c1C(=O)N[C@@H]1C(=O)N2[C@@H]1SC(C)(C)[C@@H]2C(=O)O	.	.	.	.	-6%	7%
O=C(CN1CCCC2CCCCC21)c1ccc(I)cc1 (configuration not stated)	i	i	.	.	.	.
COC(=O)C1=C(c2ccc(F)cc2OCc2ccccc2)C[C@@H]2CC[C@H]1N2C(=O)NCc1cccc(C(F)(F)F)c1	?	?	-11%	-7%	1%	3.3µM*
NC(Cc1ccc(Oc2cc(I)c(O)c(I)c2)c(I)c1)C(=O)O (configuration not stated)	.	.	.	.	4%	7%
CCOc1ccc(NC(=O)C2C(C(=O)O)C3(Cl)C(Cl)=C(Cl)C2(Cl)C3(Cl)Cl)cc1 (configuration not stated)	i	i	-2%	-25%	-19%	?
Cc1cc(N2CCN(C(=O)c3ccco3)CC2)n2nc(-c3cccc(Cl)c3)cc2n1	?	?	?	?	12%	?
C=CC1CN2CCC1CC2C(OC(=O)OCC)c1ccnc2ccc(OC)cc12 (configuration not stated)	.	.	.	.	-4%	1%
CCCCCn1c(N)c(C(=O)NCCN2CCOCC2)c2nc3ccccc3nc21	?	?	18µM*	16µM*	2.9µM*	?
